Gli-Sufu block: Gli-Sufu pathway antagonists, primary screen, luciferase luminescence, Sufu-KO-LIGHT cells, uHTS; Sufu-KO-LIGHT fibroblasts, Gli luciferase reporter luminescence; inhibition, % at 5 µM; 0.74% of 340,000 active; AID 588413, 2011;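 active = inhibition above about 55%, limit read from the data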;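 also: 0% = DMSO-treated cells and 100% = wells with medium but no cells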
Beta apoptosis: inhibitors of cytokine-induced beta cell apoptosis, primary screen, luminescence; protection from apoptosis, % (test concentration not listed); INS-1E cytokine-induced death, ATP luminescence, 48 h; percent of positive-control rescue, neutral wells zero; 0.8% of 300,000 active; AID 435005, 2010;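 active = Every replicate reaches about 75%, or at least half do and their mean reaches it too, limit read from the data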;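 also: 0% = cytokine-treated negative control wells and 100% = positive control rescue; higher means more ATP so stronger rescue from cytokine killing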
MPTP inh: mitochondrial permeability transition pore inhibitors, primary screen, biochemical, isolated mouse mitochondria, absorbance | Ca2+ swelling absorbance, 30 min | inhibition, % at 10 µM | 1.4% of 360,000 active | AID 602449, 2012;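 active = inhibition of 50% or more, scaled per plate between neutral and stimulator controls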;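 also: 0% = DMSO wells given calcium and 100% = 1 mM EGTA wells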
CSC inhib: cancer stem cell viability inhibitors, primary screen, luminescence | AID 2717, 2010 | cancer stem cell-like cells viability | 1.1% of 300,000 active | inhibition, % at 7.5 µM; in the data active = inhibition above about 75%; tested in HMLE shEcad cells
NR3A LBD binder: binders of NR3A ligand-binding domain, primary screen, biophysical, differential scanning fluorimetry, uHTS. Tm shift relative to glycine control, % at 25 µM. Glutamate receptor ionotropic, NMDA 3A (GRIN3A) ligand-binding domain. NR3A LBD differential scanning fluorimetry, Tm shift; 0% = protein alone, 100% = glycine-bound protein. AID 1259313, 2017. 2.5% of 340,000 active;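 active = melting temperature shift of at least 10% of the positive control shift, at one fixed dose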
Mdm2 MdmX PPI: inhibitors of human Mdm2-MdmX association, primary screen, cell-based, luminescence, split luciferase, SaOS-2, uHTS; Protein Mdm4 (Homo sapiens) + E3 ubiquitin-protein ligase Mdm2 (Homo sapiens), …; SaOS-2 split-luciferase Mdm2/MdmX complementation; inhibition, % at 8 µM; 3% of 330,000 active; AID 485346, 2010;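 active = inhibition of at least 50% at 8 µM in the primary screen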
Target sequence (O15151 whole entry, looked up): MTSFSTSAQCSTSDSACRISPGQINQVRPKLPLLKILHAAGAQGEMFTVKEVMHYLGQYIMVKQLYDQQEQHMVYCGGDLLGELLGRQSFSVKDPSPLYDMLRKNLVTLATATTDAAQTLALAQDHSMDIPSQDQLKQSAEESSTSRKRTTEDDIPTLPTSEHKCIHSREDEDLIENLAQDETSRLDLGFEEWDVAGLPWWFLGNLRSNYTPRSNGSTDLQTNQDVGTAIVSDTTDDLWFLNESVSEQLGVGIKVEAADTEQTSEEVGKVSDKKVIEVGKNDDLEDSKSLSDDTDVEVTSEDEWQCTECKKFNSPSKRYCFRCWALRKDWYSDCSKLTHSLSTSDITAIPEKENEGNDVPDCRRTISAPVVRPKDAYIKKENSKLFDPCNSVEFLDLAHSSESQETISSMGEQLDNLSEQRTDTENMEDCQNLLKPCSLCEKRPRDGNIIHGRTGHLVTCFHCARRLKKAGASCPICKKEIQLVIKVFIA
Target sequence (Q00987 whole entry, looked up): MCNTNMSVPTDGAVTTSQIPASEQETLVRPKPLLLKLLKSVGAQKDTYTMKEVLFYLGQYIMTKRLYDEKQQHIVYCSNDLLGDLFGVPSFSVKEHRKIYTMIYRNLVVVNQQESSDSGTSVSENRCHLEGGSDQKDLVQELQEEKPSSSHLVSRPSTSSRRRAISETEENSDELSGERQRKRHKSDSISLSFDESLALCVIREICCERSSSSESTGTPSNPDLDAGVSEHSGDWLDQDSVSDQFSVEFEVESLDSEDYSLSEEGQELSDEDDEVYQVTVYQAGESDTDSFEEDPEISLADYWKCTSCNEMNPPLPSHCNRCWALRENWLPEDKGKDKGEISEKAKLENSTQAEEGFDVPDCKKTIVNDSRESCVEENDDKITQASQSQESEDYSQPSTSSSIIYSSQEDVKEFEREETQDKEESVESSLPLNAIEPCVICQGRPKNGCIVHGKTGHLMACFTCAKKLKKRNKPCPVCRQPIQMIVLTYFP
Mdm2 MdmX conf: Mdm2-MdmX complex disruptors, retested hits, confirmation, luminescence, single concentration | shares compounds with Mdm2 MdmX PPI | Mdm2-MdmX binding, luminescent assay | inhibition, % at 8 µM | 55% of 10,000 active; in the data active = inhibition above about 40%
FLuc counter: full-length luciferase signal inhibition, confirmation, counter-screen for Mdm2/MdmX interaction inhibitor project, cell-based, single concentration, SaOS-2 | shares compounds with Mdm2 MdmX PPI | SaOS-2 full-length luciferase counterscreen, luminescence | inhibition, % at 8 µM | 77% of 6,200 active;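 active = mean inhibition at 8 µM reaching about 37%, which flags the compound as non-specific, limit read from the data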;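 also: p53-null SaOS-2 cells with luciferase driven by a doxycycline-inducible promoter; compound on cells about two nights before reading with doxycycline added after day one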
Starred values were filed as active, the others as inactive; . = no result shown. Shown are actives, neighbours in structure and some others; about 6.6% of the full set was active somewhere.

SMILES	Gli-Sufu block	Beta apoptosis	MPTP inh	CSC inhib	NR3A LBD binder	Mdm2 MdmX PPI	Mdm2 MdmX conf	FLuc counter
O=[N+]([O-])c1ccccc1NCCNc1ncc(C(F)(F)F)cc1Cl	-29	3	6	5	-22	-68	.	.
COc1ccc(-c2csc(NC3OC(=O)c4c3ccc(OC)c4OC)n2)cc1OC (stereo not given)	-26	-45	4	39	-1	78*	62*	70*
Oc1ccc(/C=N/N(c2ccccc2)c2ccccc2)cc1O	1	6	5	43	1	0	.	.
COC(=O)C1=C(C)N(CCCC(=O)O)C(=O)NC1c1cccc(OC)c1 (stereo not given)	-4	-1	0	-1	-1	18	.	.
O=c1c2cc(N3CCOCC3)ccc2[nH]c(=S)n1CCCN1CCCCCC1	12	5	3	1	1	-33	.	.
Cc1cc(Nc2nc3ccccc3[nH]c2=O)n(-c2ccccc2)n1	4	-12	2	9	-2	39	.	.
Cc1ccc(-c2n[nH]c(=S)n2/N=C/c2ccc(C)s2)cc1	3	4	1	-9	-12	19	.	.
O=S1(=O)c2c(F)cccc2OC(COCc2ccccc2)CN1C1CCCC1 (stereo not given)	15	.	-3	.	2	.	.	.
CCN1C(=O)[C@H]2[C@@H](c3ccc(-c4ccc(Cl)c(Cl)c4)c(OC)c3)N[C@@](Cc3ccccc3)(C(=O)OC)[C@H]2C1=O	-2	1	0	12	-8	62*	47*	46*
O=C(Cc1ccc(Cl)cc1)Nc1ccc(-c2nnc(-c3ccco3)o2)cc1	32	6	28	-3	13*	54*	10	.
COc1ccc(Cc2nnc(NC(=O)c3cc(OC)cc(OC)c3)s2)cc1	-3	-8	1	58	-1	52*	46*	86*
CC(C)(C)S(=O)(=O)c1ccc(S(=O)(=O)C(C)(C)C)s1	.	.	.	-26	.	-1	.	.
Cc1ccc(/C=N/NC(=O)c2nnn(-c3nonc3N)c2C(C)C)o1	8	-4	0	-27	-3	-6	.	.
COC(=O)c1nn(-c2ccc3c(c2)CCN3C(C)=O)cc1O	30	7	-3	30	0	51*	68*	31
O=C(NCc1ccccc1Cl)c1cnccn1	-15	.	0	0	-4	14	.	.
O=C(OC1CCCCC1=O)c1cccc(S(=O)(=O)N2CCOCC2)c1 (stereo not given)	0	-4	-2	-14	0	-25	.	.
Cc1c(C(=O)NC(C)c2ccccn2)oc2c(Cl)cccc12 (stereo not given)	3	.	1	.	-2	0	.	.
O=C(Nc1nc(NC(=O)c2ccco2)n(-c2ccccc2)n1)c1ccccc1	30	89*	32	27	0	74*	64*	46*
CCc1ccc(-c2csc3[n+]2CCN3C(C)=O)cc1	13	-10	-3	35	.	11	.	.
O=C(/C=C/c1cccc([N+](=O)[O-])c1)n1cnc2ccccc21	16	.	0	.	1	100*	94*	25
COC(=O)c1ccc2nc(NC(=O)C(C)C)sc2c1	-49	-3	0	1	-3	-73	.	.
COc1ccc(C2=Nc3ccccc3N(C(=O)c3ccncc3)C2C(=O)NC(C)(C)C)cc1 (stereo not given)	.	.	0	.	.	.	.	.
N#C/C(=C\c1ccc(-c2ccc(F)cc2)o1)C(=O)Nc1nc(-c2cccs2)cs1	-4	1	10	12	19*	71*	21	.
CC(=O)N(/N=C1\Sc2ccccc2C1=O)c1ccc(C)cc1C	33	-2	1	-2	1	65*	76*	107*
Cc1cccc(CN2CCC(CNC(=O)CSc3cc(=O)n(C)c4cc(Cl)ccc34)CC2)c1	5	-7	0	-14	-1	65*	42*	67*
SMILES	Gli-Sufu block	Beta apoptosis	MPTP inh	CSC inhib	NR3A LBD binder	Mdm2 MdmX PPI	Mdm2 MdmX conf	FLuc counter
O=C(Nc1ccc(Cl)cc1)c1cncs1	0	.	0	-6	0	24	.	.
CC(=O)c1c(-c2ccccc2)[nH]c2ccccc12	-8	20	1	32	1	52*	33	.
COc1ccc(CC(=O)NC(=S)Nc2ccc(S(N)(=O)=O)cc2)cc1	0	-2	0	-8	3	5	.	.
O=C(NCC1OCCc2ccccc21)c1ccc(NC(=O)c2ccccc2Cl)cc1 (stereo not given)	-6	1	1	1	10	18	.	.
FC(F)(F)c1nnc(-c2ccccc2)nc1Sc1ccc(Cl)cc1	1	63	0	80*	-1	86*	34	16
CC(C)c1ccc(NS(=O)(=O)c2ccc(-n3cccn3)cc2)cc1	-7	-2	1	3	2	-3	.	.
Cc1ccc(C(C)NC(=O)c2cc3cc(Br)ccc3oc2=N)cc1 (stereo not given)	3	-6	0	21	-5	51*	35	.
CC(C)(C)OC(=O)NCc1ccc(NC(=O)c2nc[nH]c2C(=O)NCCNC(=O)c2[nH]cnc2C(=O)Nc2ccc(CNC(=O)OC(C)(C)C)cc2)cc1	4	81*	2	.	-19	74*	24	.
COc1cc(C(=O)NC(=S)Nc2cccc(-c3cc4ccccc4oc3=O)c2)cc(OC)c1OC	-30	12	12	-3	-1	53*	33	.
C=CCN=C1NN=C(c2cc(C)n(CCOC)c2C)CS1	58*	-2	1	-8	-16	86*	90*	31
O=C1C(c2ccnc3ccccc23)=C(O)c2ccccc21	-6	7	-1	-7	-1	52*	-25	.

Screens: PubChem, several laboratories
